Measured values from PubChem BioAssay (NCI).
This is part of a sample that, as a whole, favours compounds with a hit. Of some 79,000 tested, about 15% had one in any assay. A number with no mark means an inactive call. Activity calls are given as the source filed them. Rule as the data show it: active = growth inhibition above about 70%; inactive = the rest.

Test: NCI Yeast Anticancer Drug Screen. Data for the mlh1 rad18 strain (AID 175)
Details: S. cerevisiae mlh1 rad18 strain growth inhibition; at 50.0 µM (retest, dose inferred, filed as 5.0); stronger effect = higher value
Method in brief: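 Vehicle-treated cultures served as the reference for growth inhibition in a yeast strain carrying DNA damage repair alterations exposed to each compound.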
With Oc1c(Br)cc(Cl)cc1Br the growth inhibition was 96% (active).
With COc1ccc(C2Oc3ccc(Cl)cc3C=C2[N+](=O)[O-])cc1OC (stereo not given) the growth inhibition was 97% (active).
With COC(=O)C(=O)CC(=O)c1cccc(Cl)c1 the growth inhibition was 99% (active).
Compound O/N=C(/C[N+]12CN3CN(CN(C3)C1)C2)c1ccc(I)cc1 has a growth inhibition of 57%.
With COc1cc(CCN=Cc2cc(Cl)cc(Cl)c2O)c([N+](=O)[O-])cc1OC the growth inhibition was 91% (active).
For COc1ccc2c(c1OC)C1=C(C2=O)c2cc3c(cc2CCN1)OCO3, the growth inhibition was 93% (active).
With CC(C)(C)[Si](C)(C)OCC1OC(n2cc(I)c(N)nc2=O)C(O[Si](C)(C)C(C)(C)C)C1O[Si](C)(C)C(C)(C)C (stereo not given) the growth inhibition was 94% (active).
For O=S(=O)(Nc1ccccn1)c1ccc(NCc2c3ccccc3nc3cc(Cl)ccc23)cc1, the growth inhibition was 52%.
OCc1ccc2c(c1)CC1(C2)Cc2cc3c(cc2C1O)CCC3 (stereo not given) gave a growth inhibition of 57%.
In the case of COc1cc(C(c2cc3c(cc2O)OCO3)N2CCOCC2)ccc1O (stereo not given), the growth inhibition is reported as 34%.
In the case of CCCCCCCCCCCCCCSC(=N)N, the growth inhibition is reported as 96% (active).
In the case of Cc1ccccc1NC(=S)Nc1ccccc1O, the growth inhibition is reported as 71% (active).
Work on c1cc2cc(Cc3ccc4[nH]ccc4c3)ccc2[nH]1 yielded a growth inhibition of 41%.
With N=C(N)c1ccc(-c2ccc(-c3ccc(C(=N)N)cc3)o2)cc1 the growth inhibition was 76% (active).
For O=c1oc2c/c(=C\c3ccccc3)c(=O)c3cccc1c3-2, the growth inhibition was 96% (active).
Work on CCCCCCCC(=O)/C=C/c1ccc(C)cc1 yielded a growth inhibition of -119%.
For COc1ccc(CCC2(C)OCCC(C)O2)cc1 (stereo not given), the growth inhibition was 94% (active).
With O=C(O)C(SC1=NNC2(C(=O)N1)c1ccccc1-c1ccccc12)SC1=NNC2(C(=O)N1)c1ccccc1-c1ccccc12 the growth inhibition was 95% (active).
In the case of CC1(C)NNC(=S)NN1, the growth inhibition is reported as 8%.
With O=C([O-])c1ccccc1[I+]c1ccc(C2CCCCC2)cc1 the growth inhibition was 85% (active).
For ClC1=C(Cl)C(Cl)(C(Cl)(Cl)Cl)C(Cl)=C1Cl, the growth inhibition was 98% (active).
With Cn1nc(N)c2cccnc21 the growth inhibition was 10%.
For CC(C)(C)c1ccc(-n2c3nc(=O)n(-c4ccccc4C(F)(F)F)c(=O)c-3cc3ccccc32)cc1, the growth inhibition was 98% (active).
With C/C(=N\Nc1ccccn1)c1ccccn1 the growth inhibition was 98% (active).
For COc1ccc2c(C)cc(N/N=C(\C)c3ccccn3)nc2c1, the growth inhibition was 57%.
For CC([NH-])C(=O)O.[Cu+2].[NH-]C(Cc1cnc[nH]1)C(=O)O (stereo not given), the growth inhibition was 2%.
With COc1ccc(C)cc1NC(=O)ON=C1CCCCC1 the growth inhibition was 94% (active).
With Oc1c(N(Cc2ccccc2)Cc2ccccc2)ccc2cccnc12 the growth inhibition was 96% (active).
With Cc1ccc2[nH]c3cc4ccncc4cc3c2c1 the growth inhibition was 95% (active).
With Cc1ccc2nn(-c3ccc(O)cc3)nc2c1 the growth inhibition was 50%.
In the case of Oc1ccc2c(ccc3ccccc32)c1, the growth inhibition is reported as 99% (active).
With ClCc1ccc2ccc3ccc(CCl)nc3c2n1 the growth inhibition was 94% (active).
With CC(=O)c1c(O)c2ccc(Cl)cc2[nH]c1=O the growth inhibition was 94% (active).
Compound O=C(c1ccc(Cl)cc1)c1ccc(OCCCOc2ccc(C(=O)c3ccc(Cl)cc3)cc2)cc1 has a growth inhibition of -26%.
In the case of C=C1CC2(C[C@@H](c3ccccc3)O[C@@H](c3ccccc3)C2)OC1=O (stereo not given in full), the growth inhibition is reported as 98% (active).
Work on O=C(N=Nc1c(O)[nH]c2ccccc12)C(O)(c1ccccc1)c1ccccc1 yielded a growth inhibition of 38%.
In the case of C/C(=N\O)c1ccc2c3c(ccc([N+](=O)[O-])c13)CC2, the growth inhibition is reported as 30%.
For N#CS/C(Cl)=C(/C(Cl)=C(Cl)Cl)[N+](=O)[O-], the growth inhibition was 99% (active).
N#C/C(=C1C=C/C(=N/O)C=C/1Cl)c1ccccc1 showed a growth inhibition of 10%.
For O=C1/C(=C/c2ccc(Cl)c(Cl)c2)CN(C(=O)CCN2CCOCC2)C/C1=C\c1ccc(Cl)c(Cl)c1, the growth inhibition was 88% (active).

Same assay, conditions: S. cerevisiae mlh1 rad18 strain growth inhibition; at 50.0 µM; stronger effect = higher value
In the case of Oc1c(Br)cc(Cl)cc1Br, the growth inhibition is reported as 97.5% (active).
For COc1ccc(C2Oc3ccc(Cl)cc3C=C2[N+](=O)[O-])cc1OC (stereo not given), the growth inhibition was 86.2% (active).
In the case of COC(=O)C(=O)CC(=O)c1cccc(Cl)c1, the growth inhibition is reported as 74.7% (active).
For O/N=C(/C[N+]12CN3CN(CN(C3)C1)C2)c1ccc(I)cc1, the growth inhibition was 92% (active).
With COc1cc(CCN=Cc2cc(Cl)cc(Cl)c2O)c([N+](=O)[O-])cc1OC the growth inhibition was 62.6%.
In the case of COc1ccc2c(c1OC)C1=C(C2=O)c2cc3c(cc2CCN1)OCO3, the growth inhibition is reported as 53.1%.
In the case of CC(C)(C)[Si](C)(C)OCC1OC(n2cc(I)c(N)nc2=O)C(O[Si](C)(C)C(C)(C)C)C1O[Si](C)(C)C(C)(C)C (stereo not given), the growth inhibition is reported as 86.7% (active).
In the case of O=S(=O)(Nc1ccccn1)c1ccc(NCc2c3ccccc3nc3cc(Cl)ccc23)cc1, the growth inhibition is reported as 71.8% (active).
With OCc1ccc2c(c1)CC1(C2)Cc2cc3c(cc2C1O)CCC3 (stereo not given) the growth inhibition was 71% (active).
In the case of COc1cc(C(c2cc3c(cc2O)OCO3)N2CCOCC2)ccc1O (stereo not given), the growth inhibition is reported as 50.5%.
With CCCCCCCCCCCCCCSC(=N)N the growth inhibition was 97.7% (active).
In the case of Cc1ccccc1NC(=S)Nc1ccccc1O, the growth inhibition is reported as 95.1% (active).
In the case of c1cc2cc(Cc3ccc4[nH]ccc4c3)ccc2[nH]1, the growth inhibition is reported as 92.2% (active).
In the case of N=C(N)c1ccc(-c2ccc(-c3ccc(C(=N)N)cc3)o2)cc1, the growth inhibition is reported as 92.2% (active).
With O=c1oc2c/c(=C\c3ccccc3)c(=O)c3cccc1c3-2 the growth inhibition was 78.7% (active).
In the case of CCCCCCCC(=O)/C=C/c1ccc(C)cc1, the growth inhibition is reported as 45%.
With COc1ccc(CCC2(C)OCCC(C)O2)cc1 (stereo not given) the growth inhibition was -26.8%.
In the case of O=C(O)C(SC1=NNC2(C(=O)N1)c1ccccc1-c1ccccc12)SC1=NNC2(C(=O)N1)c1ccccc1-c1ccccc12, the growth inhibition is reported as 97.3% (active).
CC1(C)NNC(=S)NN1 gave a growth inhibition of 41.8%.
For O=C([O-])c1ccccc1[I+]c1ccc(C2CCCCC2)cc1, the growth inhibition was 89.9% (active).
With ClC1=C(Cl)C(Cl)(C(Cl)(Cl)Cl)C(Cl)=C1Cl the growth inhibition was 99.4% (active).
Cn1nc(N)c2cccnc21 showed a growth inhibition of 0.35%.
With CC(C)(C)c1ccc(-n2c3nc(=O)n(-c4ccccc4C(F)(F)F)c(=O)c-3cc3ccccc32)cc1 the growth inhibition was 65.6%.
With C/C(=N\Nc1ccccn1)c1ccccn1 the growth inhibition was 98.5% (active).
In the case of COc1ccc2c(C)cc(N/N=C(\C)c3ccccn3)nc2c1, the growth inhibition is reported as 99.5% (active).
For CC([NH-])C(=O)O.[Cu+2].[NH-]C(Cc1cnc[nH]1)C(=O)O (stereo not given), the growth inhibition was 98.7% (active).
For COc1ccc(C)cc1NC(=O)ON=C1CCCCC1, the growth inhibition was 90.5% (active).
With Oc1c(N(Cc2ccccc2)Cc2ccccc2)ccc2cccnc12 the growth inhibition was 98% (active).
Cc1ccc2[nH]c3cc4ccncc4cc3c2c1 showed a growth inhibition of 49.9%.
For Cc1ccc2nn(-c3ccc(O)cc3)nc2c1, the growth inhibition was 74.2% (active).
For Oc1ccc2c(ccc3ccccc32)c1, the growth inhibition was 99.2% (active).
ClCc1ccc2ccc3ccc(CCl)nc3c2n1 gave a growth inhibition of 62%.
Compound CC(=O)c1c(O)c2ccc(Cl)cc2[nH]c1=O has a growth inhibition of 66.7%.
O=C(c1ccc(Cl)cc1)c1ccc(OCCCOc2ccc(C(=O)c3ccc(Cl)cc3)cc2)cc1 showed a growth inhibition of -1.7%.
With C=C1CC2(C[C@@H](c3ccccc3)O[C@@H](c3ccccc3)C2)OC1=O (stereo not given in full) the growth inhibition was 92.5% (active).
For O=C(N=Nc1c(O)[nH]c2ccccc12)C(O)(c1ccccc1)c1ccccc1, the growth inhibition was 29.1%.
In the case of C/C(=N\O)c1ccc2c3c(ccc([N+](=O)[O-])c13)CC2, the growth inhibition is reported as 88.5% (active).
For N#CS/C(Cl)=C(/C(Cl)=C(Cl)Cl)[N+](=O)[O-], the growth inhibition was 81.2% (active).
For N#C/C(=C1C=C/C(=N/O)C=C/1Cl)c1ccccc1, the growth inhibition was 26.4%.
In the case of O=C1/C(=C/c2ccc(Cl)c(Cl)c2)CN(C(=O)CCN2CCOCC2)C/C1=C\c1ccc(Cl)c(Cl)c1, the growth inhibition is reported as 87.5% (active).
